Source: PubChem BioAssay (National Center for Advancing Translational Sciences (NCATS))
Sampled rows, rich in hits. Any-hit rate of the full collection: about 1.7%.
GLP1R ag = activates the human GLP-1 receptor | P43220 | hit rate 0.007% among 380,000 | Potency, µM (titrated, usually from 45.6 µM), inactives show at the top dose activation, hits mostly activators | HEK293 GLP-1R CRE-luciferase, luminescence, 4-6 h; cells express a hypersensitive GLP-1R form; further: % of control where 0% means no effect
PTHR1 ag = agonists of human PTHR1 parathyroid hormone receptor; Q03431; HEK293 GP2 PTHR1 cells, GloSensor cAMP luminescence, 1 h; Potency, µM (titrated, usually from 115 µM), without a hit: top-dose activation, most hits filed as activators; hit rate 0.075% among 410,000; AID 743266; further: nearly all actives have a fitted effect of over 55% in size
Target sequence (Q03431 whole entry, looked up): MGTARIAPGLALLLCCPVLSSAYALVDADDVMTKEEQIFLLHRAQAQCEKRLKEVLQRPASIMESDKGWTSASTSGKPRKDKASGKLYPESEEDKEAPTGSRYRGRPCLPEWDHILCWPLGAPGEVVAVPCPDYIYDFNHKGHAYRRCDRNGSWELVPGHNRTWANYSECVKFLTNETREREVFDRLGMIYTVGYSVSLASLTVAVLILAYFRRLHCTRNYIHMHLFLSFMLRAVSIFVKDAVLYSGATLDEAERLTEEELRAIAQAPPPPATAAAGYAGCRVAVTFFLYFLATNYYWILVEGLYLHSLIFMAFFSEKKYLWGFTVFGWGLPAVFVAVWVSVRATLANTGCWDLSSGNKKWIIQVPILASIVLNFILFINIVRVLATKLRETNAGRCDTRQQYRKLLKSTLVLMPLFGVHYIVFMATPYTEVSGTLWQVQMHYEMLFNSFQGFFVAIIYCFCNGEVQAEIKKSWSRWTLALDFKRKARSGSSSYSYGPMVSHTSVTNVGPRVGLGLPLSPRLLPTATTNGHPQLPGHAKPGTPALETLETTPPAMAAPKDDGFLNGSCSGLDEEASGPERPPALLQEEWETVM
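HEK-293-derived GP2 cells expressing PTHR1 and a GloSensor cAMP reporter, 3,000/well, plated overnight, given luciferin plus IBMX (each 0.5 mM as added) for 1 h at 37 °C, then compound for 1 h at 37 °C. Luminescence was read after 15 min at room temperature.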
GLP-1R inv ag = GLP-1 receptor (human) inverse agonism. P43220. HEK293 GLP-1R CRE-luciferase, luminescence, 24 h; GLP-1R form is constitutively active. Potency, µM (doses to about 38.3 µM), for inactives: at the highest dose activity change, negative = inhibition, actives largely listed as inhibitors. hit rate 1.6% among 410,000. AID 624417; further: on the % scale 0 is the no-effect control and ±100 the full control effect; nearly all actives have a fitted effect of over 55% in size
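Luminescence readout: a drop in cAMP-driven luciferase signal flags inverse agonism at a constitutively active GLP-1R stably expressed in HEK293. Compound exposure lasted 24 hr at 37 deg C, 5% CO2.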
HEK293 tox = cytotoxic in the GLP-1 receptor inverse agonist counter-screen | HEK293 cAMP-luciferase reporter cells, luminescence, 24 h | Potency, µM (series often up to 38.3 µM), without a hit: at the highest dose activity change, negative = inhibition, usual class: inhibitors | hit rate 0.13% among 410,000;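 further: loss of luciferase light is scored as toxicity; on the % scale 0 is the no-effect control and ±100 the full control effect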
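A 23 nL compound transfer followed 12 hours of cell culture at 37 deg C; exposure then lasted 24 hr. Luciferase assay detection reagent was dispensed and plates read for luminescence after a 12 min room-temperature wait.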
* = called active by the depositor; i = inactive; ? = inconclusive; . = not tested or not shown; [ ] = remark or other dose. The call rests on the fitted dose curve; in most records, active means well fitted curve in the direction sought with a large enough effect; inconclusive means small, poorly fitted or top-dose-only effect, or another doubt; inactive means no such curve, though single readings can be large; an effect the other way counts as inactive or inconclusive. Potency means the concentration at half of the fitted maximal effect.

SMILES	GLP1R ag	PTHR1 ag	GLP-1R inv ag	HEK293 tox
CC(=O)c1ccc(NC(=O)CSc2nc(=O)cc(N)n2-c2ccccc2)cc1	10%	i	30%	1%
O=c1[nH]c(=S)n(CCC2=CCCCC2)c(O)c1/C=N/Nc1ccccc1	-3%	i	4.5µM*	-23%
C=CCC1=C(C)C(OC(=O)C2C(C=C(C)C)C2(C)C)CC1=O (stereo not given)	0%[96 µM]	.	.	.
O=C1NC(=O)C(=Cc2ccccc2OCCOc2ccc([N+](=O)[O-])cc2)C(=O)N1	6%	-36%	10µM*	?
Cc1ccc(N2C(=O)c3[nH]nc(-c4ccc(Cl)cc4)c3C2c2ccc(F)cc2)cc1 (stereo not given)	-6%	-18%	?	?
Cc1cccc(-c2cc3nc(-c4ccccc4)cc(N4CCC5(CC4)OCCO5)n3n2)c1	0%	i	10µM*	113%
CC(=O)Oc1ccc(-c2ccc(C(=O)Nc3cccc(S(=O)(=O)N4CCOCC4)c3)cc2)cc1	0%	-51%	1.4µM*	?
C[N+]1(C)[C@@H]2CC(OC(=O)[C@@H](CO)c3ccccc3)C[C@@H]1[C@H]1O[C@H]12 (stereo not given in full)	0%	.	.	.
C=C(C(=O)c1ccccc1)C(C)CC(=O)c1ccccc1 (stereo not given)	-12%	-83%	8.9µM*	?
Cc1ccc(S(=O)(=O)NN)c(C)c1N1CCCC1=O	2%	?	2%	-1%
Cc1ccccc1CN1C(=O)C(C)N=C(c2ccccc2)c2ccccc21 (stereo not given)	.	-27%	?	-6%
CCCCCCCCCCCCCCCC[n+]1ccccc1	-7%	-92%	3.5µM*	?
Cc1cc(NC(=O)c2cccn(Cc3cccc([N+](=O)[O-])c3)c2=O)no1	.	-2%	3%	13%
Nc1ccc2c(c1)C(=O)C(=O)c1ccccc1-2	-33%	-27%	?	3.5µM*
Cc1cc(OC(=O)N(C)C)nc(SCc2c(Cl)cccc2Cl)n1	6%	-95%	10µM*	1%
COc1cc([C@@H]2c3cc4c(cc3[C@@H](O[C@@H]3O[C@@H]5CO[C@@H](C)O[C@H]5[C@H](O)[C@H]3O)[C@H]3COC(=O)[C@H]23)OCO4)cc(OC)c1O	4%	-8%	2.8µM*	?
COc1cccc(CN2CCN(C(=O)COc3ccc4ccccc4c3)CC2)c1	-2%	-20%[57.5 µM]	11µM*	-17%
CC12CCC(=O)CC1CCC1C2CCC2(C)C1CCC2(C)O (stereo not given)	-7%	.	.	.
CC1CCC(C(C)C)C(OC(=O)c2ccccc2N)C1 (stereo not given)	-1%	.	.	.
Oc1ccc(N=Nc2nc(-c3ccccc3)c(-c3ccccc3)[nH]2)cc1	-1%	i	5.6µM*	10µM*
C[C@@H]1[C@H](O)[C@@H](C)C=CC=CCCC=CC=CC=CC=C[C@H](O[C@H]2O[C@@H](C)[C@H](O)[C@@H](N)[C@@H]2O)CC2O[C@](O)(C[C@@H](O)[C@H](O)CC[C@@H](O)C[C@@H](O)C[C@@H](O)CC(=O)O[C@H]1C)C[C@H](O)[C@H]2C(=O)O	6%	.	.	.
Cc1ccsc1C(=O)C1CCCN(Cc2ccc(-n3cccn3)cc2)C1 (stereo not given)	6%	-18%	10µM*	-14%
CCOc1cc(CNCCc2c[nH]c3ccccc23)cc(Cl)c1OCC	-5%	i	11µM*	?
CC(C)Oc1ccc(CNC(=O)Oc2ccccc2)cc1	-4%	-20%	?	2%
CCCc1cc(C(=O)Nc2c(C)nn(Cc3ccc(Cl)c(Cl)c3)c2C)no1	.	-46%	10µM*	?
SMILES	GLP1R ag	PTHR1 ag	GLP-1R inv ag	HEK293 tox
CCc1cc(OC)c(CC(C)N)cc1OC (stereo not given)	7%[96 µM]	.	.	.
CC[C@H](O)C(C[C@H](C)N(C)C)(c1ccccc1)c1ccccc1	8%[96 µM]	.	.	.
CCCCC[C@@H](/C=C/C1C(=O)C=C[C@H]1C/C=C\CCCC(=O)OC)OC(C)=O (stereo not given in full)	-9%	-51%	?	?
CCC(CC)c1nnc(NC(=O)CC(C)c2ccccc2)s1 (stereo not given)	-1%	-1%	10µM*	-10%
O=C(NCC1=C(c2cccc3ccccc23)C[C@@H]2CC[C@H]1N2Cc1ccco1)c1cccs1	-8%	-12%	10µM*	?
COc1ccc2c(c1)C(c1ccc(N(CCCl)CCCl)cc1)=NCC2	17%	i	10µM*	-30%
C=CCN1C(=O)/C(=C/c2ccc(O)c(OC)c2)S/C1=N/c1nccs1	21%	0%	28%	60%
O=S(=O)(O)C(F)(F)C(F)(F)C(F)(F)C(F)(F)C(F)(F)C(F)(F)C(F)(F)C(F)(F)F	-1%[96 µM]	.	.	.
CCCN(CCC)c1nc(NC2CCN(C(=O)OCC)CC2)nc(OC)n1	8%	-28%	2.8µM*	?
Oc1c(Br)cc(Br)cc1CN1CCN(Cc2ccccc2)CC1	20%	-50%	10µM*	6%
COc1ccc(OC)c(C[C@H](C)N)c1	-4%[110 µM]	.	.	.
CCCCCc1cc(O)c2c(c1)OC(C)(C)c1ccc(C)cc1-2	-2%	.	.	.
